# From PubChem BioAssay
# Only some compounds are listed: those with a hit (about 1.4% of all), similar ones and a draw of the others.
# MCL1-BIM inh = inhibitors of MCL1 binding to BIM-BH3, primary screen, biochemical, fluorescence polarization | hit rate 0.68% among 320,000 | GST-MCL1 / FITC-Bim-BH3 fluorescence polarization | Induced myeloid leukemia cell differentiation protein Mcl-1 (Homo sapiens), Q07820 | inhibition, % at 10.9 µM;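 active means inhibition above the mean inhibition of all tested compounds plus 3 SD, set per campaign, cut at about 40% in these data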;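 further: 0% = DMSO wells and 100% = unlabeled Bim-BH3 peptide control; higher means more loss of mP so more displacement of Bim peptide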
# Target sequence (Q07820 whole entry, looked up): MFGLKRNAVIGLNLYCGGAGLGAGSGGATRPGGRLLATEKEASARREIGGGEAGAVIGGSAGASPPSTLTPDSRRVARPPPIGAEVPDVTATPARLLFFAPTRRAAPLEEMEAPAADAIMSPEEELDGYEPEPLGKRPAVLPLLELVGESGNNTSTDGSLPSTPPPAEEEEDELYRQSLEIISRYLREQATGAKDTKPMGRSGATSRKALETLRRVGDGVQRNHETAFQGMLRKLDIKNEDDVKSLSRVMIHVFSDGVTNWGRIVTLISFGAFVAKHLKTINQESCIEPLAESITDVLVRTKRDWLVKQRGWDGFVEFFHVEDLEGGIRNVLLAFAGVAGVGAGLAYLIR
# eLon inh = inhibitors of E. coli Lon protease, primary screen, biochemical, fluorescence polarization. inhibition, % at 7.94 µM. purified E. coli Lon protease. hit rate 0.42% among 360,000. P0A9M0; in the data active means inhibition above about 13%, passing the limit was not always enough;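 further: 0% = enzyme with probe and DMSO and 100% = no enzyme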
# BCLXL inh = inhibitors of human Bcl-xL, primary screen, biochemical, fluorescence polarization, HTS | Bcl-2-like protein 1 (Homo sapiens), Q07817 | GST-Bcl-xL / FITC-Bim BH3 peptide fluorescence polarization | inhibition, % at 10.9 µM | hit rate 0.7% among 320,000 | AID 2129, 2009;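 active means inhibition above the mean of all tested compounds plus 3 SD, cutoff set per campaign, cut at about 30% in these data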;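 further: 0% = DMSO wells and 100% = unlabeled Bim-BH3 peptide competitor; inhibitors lower millipolarization by displacing the labeled peptide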
# Target sequence (Q07817 whole entry, looked up): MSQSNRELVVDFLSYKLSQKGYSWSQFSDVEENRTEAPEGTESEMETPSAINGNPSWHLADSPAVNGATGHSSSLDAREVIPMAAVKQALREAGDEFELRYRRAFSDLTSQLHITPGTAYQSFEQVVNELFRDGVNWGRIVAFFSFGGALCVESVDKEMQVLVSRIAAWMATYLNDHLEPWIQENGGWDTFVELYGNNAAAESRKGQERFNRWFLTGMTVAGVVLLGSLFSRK
# GLD-1 TGE inh = GLD-1/TGE RNA complex disruptors, primary screen, biochemical, fluorescence polarization; Female germline-specific tumor suppressor gld-1 (Caenorhabditis elegans), Q17339; purified GLD-1 + fluorescein TGE RNA; inhibition, % at 5.96 µM; hit rate 0.44% among 320,000; AID 2280, 2010;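 active means percent inhibition above a per-plate cutoff, the plate mean of test compounds plus 3 SD, cut at about 30% in these data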;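 further: 0% = DMSO wells with GLD-1 and probe and 100% = wells lacking GLD-1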
# MEX-5 binding = MEX-5 zinc finger RNA-binding disruptors – biochemical, C. elegans, fluorescence polarization, MLPCN library, primary screen | Zinc finger protein mex-5 (Caenorhabditis elegans), Q9XUB2 | MEX-5/FITC-TCR2 RNA binding; hits give low values | activity score (negative = inhibition of binding), % at 10 µM | hit rate 0.38% among 300,000;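 active means inhibition past about -25% in most replicates, and total fluorescence under double the plate's negative control median, limit read from the data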;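 further: 0% = DMSO and -100% = 5 µM competing unlabeled TCR2 RNA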
# Bcl-xL conf = Bcl-xL inhibitors blocking Bim BH3 binding, confirmation, counter-screen for MCL1 inhibitor project, biochemical, fluorescence polarization; shares compounds with MCL1-BIM inh; GST-Bcl-xL / FITC-Bim BH3 peptide FP binding; inhibition, % at 10.9 µM; hit rate 54% among 1,700; AID 2166, 2009;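 active means inhibition above a cutoff equal to the mean inhibition of all tested compounds plus 3 SD, cut at about 30% in these data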;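 further: 0% = DMSO wells and 100% = unlabeled Bim BH3 control peptide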
# MCL1 BIM confirm = inhibitors of MCL1 binding to BIM-BH3, confirmation, biochemical, fluorescence polarization, triplicate; hit rate 61% among 1,700; GST-MCL1 / FITC-Bim-BH3 fluorescence polarization; inhibition, % at 10.9 µM; AID 2168, 2009; shares compounds with MCL1-BIM inh;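 active means inhibition above the average of all tested compounds plus 3 SD, cut at about 40% in these data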;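 further: 0% = DMSO wells and 100% = unlabeled Bim-BH3 control peptide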
# The depositor's hits bear a star; u = inconclusive; x = not tested or not shown; + = active, no number.
SMILES,MCL1-BIM inh,eLon inh,BCLXL inh,GLD-1 TGE inh,MEX-5 binding,Bcl-xL conf,MCL1 BIM confirm
CCCCN(C(=O)c1cccc(-n2cccc2)c1)c1c(N)n(CCC)c(=O)[nH]c1=O,55*,-20,2,4,-2,11,51*
O=C(Cc1ccc(F)cc1)OCC(=O)N1CCN(S(=O)(=O)c2ccc(Cl)cc2)CC1,-4,1,2,1,-3,x,x
O=C1/C(=C/C=C/c2ccco2)SC(=S)N1NS(=O)(=O)c1ccccc1,83*,17,67*,-6,x,45*,73*
COc1ccc2c(/C=C/c3cc[n+](C)cc3)c[nH]c2c1,-38,-92,-16,-92,u,x,x
Cc1cccc(C)c1NC(=O)NN=C1CCCCC1,-2,1,2,-6,-29*,x,x
Cc1c(NC(=O)C(C)OC(=O)c2ccc([N+](=O)[O-])s2)c(=O)n(-c2ccccc2)n1C (stereo unspecified),-2,-1,-1,1,-1,x,x
COC(=O)[C@]12CCCCC=C1N(Cc1cccc3ccccc13)C(=O)[C@H](CC(=O)NCc1ccc(OC)c(OC)c1)C2,x,-1,x,x,x,x,x
O=C1CC(/C=C/c2ccco2)=Nc2ccccc2N1,60*,-7,50*,16,-7,32*,45*
CNC(=O)C[C@@H]1C(=O)N(C2CCCCC2)CC1(C)C,x,2,x,x,x,x,x
CCOC(=O)C1CCN(C(=O)c2cc3c(=O)n4ccccc4nc3n2C)CC1,85*,-4,67*,21,-4,-27,-31
Cc1ccc2c(c1C)NC(C(=O)O)C1CC=CC21 (stereo unspecified),76*,-6,48*,-1,-1,47*,89*
COC(=O)CCCC1=CC2=CC(=O)C(C)(OC(=O)c3cccs3)C(=O)C2=CO1 (stereo unspecified),122*,x,105*,93*,-49*,53*,69*
N#CC(c1cccc([N+](=O)[O-])c1)C(CC(=O)c1ccccc1)c1ccccc1 (stereo unspecified),x,6,x,x,x,x,x
Cc1ccc(N(CC(=O)N2CCCC2)S(C)(=O)=O)cc1C,-6,13,5,-1,1,x,x
N#Cc1cc(Oc2cccc3cccnc23)c(-n2nnc3ccccc32)cc1C#N,139*,13,143*,44*,-3,17,25
CC1Oc2ccc(C#N)cc2N(Cc2ccc(F)cc2)C1=O (stereo unspecified),x,-1,x,x,x,x,x
COc1cccc(C(=O)OCC(=O)Nc2sc3c(c2C(N)=O)CCC3)c1O,50*,-17,21,-5,x,24,45*
COc1ccc(/C=C2\SC(=O)NC2=S)cc1OC,122*,24,102*,100*,-36*,38*,36
O=C(NC(Cc1c[nH]c2ccccc12)C(=O)O)c1cccc(S(=O)(=O)N2CCCCC2)c1 (stereo unspecified),x,-3,x,x,x,x,x
O=C1CCCC2=C1C(c1cccs1)Nc1ccc3ncccc3c12 (stereo unspecified),13,-12,5,4,-1,x,x
O=C(CNc1cccc([N+](=O)[O-])c1)N1CCN(S(=O)(=O)c2ccc(Cl)cc2)CC1,x,4,x,x,x,x,x
Nc1ncnc(N)c1NC(=O)c1cc(Cl)c(OCc2ccccc2)c(Cl)c1,x,3,x,x,x,x,x
CNc1ccccc(-c2ccc3cc4c(cc3n2)OCO4)c1=O,114*,12,91*,14,-13,34*,33
CC(=O)NN1C(=O)/C(=C/c2ccc(Br)o2)SC1=S,45*,2,19,-3,-21,-7,-25
Cc1nc2ccc(S(=O)(=O)NCC(=O)NCCN3CCCCCC3)cc2s1,42*,0,41*,-7,0,x,x
SMILES,MCL1-BIM inh,eLon inh,BCLXL inh,GLD-1 TGE inh,MEX-5 binding,Bcl-xL conf,MCL1 BIM confirm
CC[n+]1c(/C=C/c2ccc(N(C)C)cc2)ccc2ccccc21,-13,-34,-7,-3,-27*,x,x
CC1(OC(=O)C2CCCC2)C(=O)C=C2C=C(c3ccsc3)N(CCc3ccccn3)C=C2C1=O (stereo unspecified),56*,19*,48*,37*,-7,13,18
COc1cc(/C=N/NS(=O)(=O)c2ccc(C)c([N+](=O)[O-])c2)cc([N+](=O)[O-])c1O,5,4,5,-5,-8,x,x
Cn1cccc1/C=C(/C#N)C(N)=S,15,0,5,-9,-2,x,x
Cn1c(C(=O)N2CCOCC2)cc2c(=O)n3ccccc3nc21,8,17,2,2,1,x,x
CCCCCC#CCC#CCC#CCC#CCCCC(=O)O,96*,x,25,11,-22,15,86*
COc1ccc(C(=O)n2nnc3ccccc32)cc1OC,1,-2,-4,-8,x,x,x
Cc1cc2c(cc1[N+](=O)[O-])NC(CNC(C)C)CC2 (stereo unspecified),96*,0,98*,51*,0,5,4
COc1ccc(-c2cc(=O)c3ccc(O)cc3o2)cc1OC,x,-2,x,x,x,x,x
COc1cc2c(c(OC)c1OC)C(=O)CO2,x,3,x,x,x,x,x
COc1ccc(-c2csc(C(O)c3ccc(F)c(F)c3)n2)cc1 (stereo unspecified),x,3,x,x,x,x,x
CCOc1cc(CNCCO)cc(Br)c1OCc1cccs1,1,-3,-2,-2,-1,x,x
CC1CCC2(CC1)NC(=O)N(CC(=O)Nc1ccc(N3CCCCC3)cc1)C2=O (stereo unspecified),x,-3,x,x,x,x,x
COc1ccc(NC(=O)/C=C/c2cccc(F)c2)cn1,75*,1,75*,47*,-9,54*,68*
O=C(O)CC1NC(=S)N(Cc2ccccc2)C1=O (stereo unspecified),x,-28,x,x,x,x,x
COC(=O)c1ccc(NC(=O)CSc2ccccn2)cc1,-8,-8,-5,9,-1,x,x
O=C(Nc1nc(-c2ccco2)c(-c2ccco2)s1)c1cnccn1,102*,x,33*,14,-1,16,27
Fc1ccc(C2Nc3cccc4cccc(c34)N2)cc1,41*,-5,19,10,-6,13,8
CC(=O)NN1C(=O)/C(=C2/Sc3ccccc3N2C)SC1=S,3,-13,5,-10,-13,x,x
